High-throughput results (PubChem)
ELG1 repair inh – qHTS screen for small molecules that inhibit ELG1-dependent DNA repair in human embryonic kidney (HEK293T) cells expressing luciferase-tagged ELG1. AID 504467, 2011. Potency, µM (highest dose often 46.1 µM), usual class: inhibitors. hit rate 2.3% among 330,000. HEK293T ELG1-luciferase reporter, luminescence, 16 h; DNA damage induced by 5-fluorouridine; further: nearly all actives have a fitted effect of over 55% in size
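Cells (2,000 per well) received 5-fluorouridine plus test compound or DMSO and were incubated 16 hr at 37 °C, 5% CO2. Luciferase activity was read by luminescence 30 min after ONE-Glo addition; signal suppression marked inhibition of damage-induced ELG1 function.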
KB-3-1 tox – qHTS assay for MDR1-selective chemotherapeutics: Primary screen using the parental adenocarcinoma cell KB-3-1. KB-3-1 viability, CellTiter-Glo ATP luminescence, 72 h. Potency, µM (titrated, usually from 46.1 µM), hits mostly cytotoxic. hit rate 1.4% among 400,000. AID 1347075, 2019; further: nearly all actives have a fitted effect of over 60% in size
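Cells are dispensed, compounds pinned in, plates held at 37 °C for 72 h, then CellTiter-Glo is added and luminescence read after 10 minutes. Cell line: parental KB-3-1 in phenol-red-free DMEM, 10% FBS.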
SW480 rerep – A quantitative high throughput screen for small molecules that induce DNA re-replication in SW480 colon adenocarcinoma cells; hit rate 1.8% among 340,000; SW480 DNA re-replication, Hoechst DNA content imaging, 48 h; Potency, µM (titrated, usually from 46.1 µM), actives largely listed as activators; further: nearly all actives have a fitted effect of over 55% in size
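Compounds, transferred as 23 nL by pin tool, were incubated with cells for 48 hr; DNA content per nucleus was then quantified by Hoechst staining and fluorescence plate imaging.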
MCF10A rereplic – A quantitative high throughput screen for small molecules that induce DNA re-replication in MCF 10a normal breast cells; MCF 10A DNA re-replication, Hoechst nuclear intensity, 48 h; Potency, µM (doses to about 46.1 µM), usual class: activators; hit rate 2.9% among 350,000; AID 624296, 2012; further: nearly all actives have a fitted effect of over 50% in size
KB-V1 MDR tox – qHTS assay for MDR1-selective chemotherapeutics: Primary screen using the drug-selected MDR subline cells KB-V1; KB-V1 MDR cells viability, CellTiter-Glo, 72 h; Potency, µM (series often up to 46.1 µM), actives largely listed as cytotoxic; hit rate 3.4% among 400,000; further: nearly all actives have a fitted effect of over 60% in size
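KB-V1 cells (P-gp-expressing MDR subline of KB-3-1) in phenol-red-free DMEM with 10% FBS were exposed to library compounds over a concentration series for 72 h at 37 degrees C. Viability read by CellTiter-Glo luminescence; concentration-effect curves fitted after normalization.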
A number is an active result; n = inactive; u = inconclusive; x = no result shown. Sampled rows, rich in hits. Any-hit rate of the full collection: about 8.1%. The call rests on the fitted dose curve; in most records, active means well fitted curve in the direction sought with a large enough effect; inconclusive means small, poorly fitted or top-dose-only effect, or another doubt; inactive means no such curve, though single readings can be large; an effect the other way counts as inactive or inconclusive.

SMILES	ELG1 repair inh	KB-3-1 tox	SW480 rerep	MCF10A rereplic	KB-V1 MDR tox
Cc1ccc(NC(=O)c2ccc(=O)[nH]n2)cc1S(=O)(=O)Nc1ccccc1Cl	n	n	n	n	n
CCc1nc(SCC(=O)N2CCN(C(=O)c3ccco3)CC2)c2c3c(sc2n1)CCCC3	u	n	n	u	u
COc1cc(C(=O)N2CCC3(CC2)NCCc2[nH]cnc23)cc(OC)c1OC	u	n	n	n	n
COc1cccc(C(C)=C2SC(=S)NC2=O)c1	x	n	n	n	21µM
O=C(NCCn1cc(SCc2ccccc2)c2ccccc21)c1c(F)cccc1F	u	n	n	n	n
O=C(COc1ccccc1C(=O)NCc1ccccc1)Nc1ccc(Br)cc1	x	u	x	x	n
CCC(=O)NC(c1cccs1)c1ccc2cccnc2c1O (stereo not drawn)	3.7µM	n	u	n	u
CCOc1ccc(NC(=O)CSc2ccc(-c3ccccn3)nn2)cc1	u	n	n	n	2.9µM
O=C(CCN1C(=O)c2cccc([N+](=O)[O-])c2C1=O)NC1CCCCCC1	n	n	n	n	n
COc1ccc(OC)c2c(/C=C/c3c(C)[nH]c4ccccc34)ccnc12	x	u	x	x	21µM
CN(C)S(=O)(=O)c1cccc(COC(=O)CN2C(=O)NC3(CCCC3)C2=O)c1	n	n	n	n	n
CC1(C(=O)NCc2ccc(Cl)cc2)CCN1C(=O)Cc1cccc2ccccc12 (stereo not drawn)	x	n	x	x	n
C/C(=N\NC(=O)c1cccc(Br)c1)c1ccccn1	u	u	u	2.9µM	1.5µM
Nc1nonc1-n1nnc(C(=O)N/N=C/c2ccc(OCc3ccccc3)cc2)c1COc1ccc(F)cc1	u	n	n	n	n
CCOC(=O)c1[nH]c2c(c1Cc1ccccc1C)C(=O)CC(c1cc(OC)ccc1OC)C2 (stereo not drawn)	x	n	x	x	n
Fc1ccccc1NC(=S)Nc1cccc2cnccc12	u	u	n	n	23.1µM
Cc1ccc(N(Cc2cc(=O)[nH]c3ccccc23)C(=O)CCl)c(C)c1	u	18µM	23µM	u	u
O=C(Nc1ccccc1-c1ccccc1)c1ccccc1Br	n	n	n	n	u
C=C1CCN([C@@H](CC(C)C)C(=O)N2CCCC2)S(=O)(=O)c2ccccc21	x	n	n	n	u
CCOc1cc(NC(=O)c2ccco2)c(OCC)cc1NC(=O)c1ccco1	n	n	n	u	n
Cc1cc(NC(=O)COC(=O)c2ccc(S(=O)(=O)N3CCCC3)cc2)no1	n	n	n	n	n
Cc1ccc2[nH]c3c(N4CCCCCC4)ncnc3c2c1	10µM	x	x	x	x
O=C(Cn1nc(-c2ccc(F)cc2)ccc1=O)Nc1ccc(C(=O)NC2CC2)cc1	n	n	n	n	u
CCn1c(SCC(=O)Nc2ccc3c(c2)OCCO3)nnc1-c1ccccn1	n	n	n	n	n
CCOC(=O)c1cc2c(ccn2C)n1CC(=O)N(Cc1ccccc1)c1ccc(F)cc1	n	n	n	u	u
CCCN(CCC)S(=O)(=O)c1ccc(Cl)c([N+](=O)[O-])c1	u	n	n	u	n
CC(C)(C)NC(=O)C(CCc1ccccc1)n1c(=O)c(-c2cc3ccccc3[nH]2)nc2ccccc21 (stereo not drawn)	x	n	x	x	u
CC(=O)NC(CSC(CC(=O)c1ccco1)c1ccc(C)cc1)C(=O)O (stereo not drawn)	u	n	u	21µM	n
Cc1ccc(S(=O)(=O)c2c(CO)c(-c3ccccc3)nn2C)cc1	u	u	u	n	14.6µM
CC(C)OC(=O)c1cc2c(ccn2C)n1CC(=O)N(Cc1ccccc1)c1ccc(F)cc1	n	n	u	6.5µM	n
